Laboratory results taken from PubChem BioAssay AID1445 (SRMLSC, 2008).
About 910 (0.41%) of roughly 220,000 compounds were called active. What follows is part of a selection rich in actives, with near analogues and random picks from the rest. Results with a measured potency or affinity are listed apart. Unmarked numbers belong to inactive results.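 Rule for the calls: active = primary inhibition above the hit cutoff, then over 50% inhibition at one or more dose response concentrations (cut at about 23% in these data, passing the limit was not always enough); inconclusive = conflicting primary data, or primary hits not chosen for dose response; inactive = low primary inhibition, or under 50% at every dose.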

Each compound was assayed against Aminopeptidase N (Plasmodium falciparum (isolate 3D7)) (UniProt O96935) (assay: malaria alanyl aminopeptidase activity blockers – biochemical, fluorogenic H-Leu-NHMec substrate, 1536-well (AID 1445;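 note: plate controls were DMSO full reaction for no effect and no enzyme background for full effect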)). Conditions: recombinant M1AAP, H-Leu-NHMec fluorogenic kinetic assay; at 30 µM, active compounds read high unless noted.
Chain of Aminopeptidase N (Plasmodium falciparum (isolate 3D7)) (O96935 whole entry, looked up): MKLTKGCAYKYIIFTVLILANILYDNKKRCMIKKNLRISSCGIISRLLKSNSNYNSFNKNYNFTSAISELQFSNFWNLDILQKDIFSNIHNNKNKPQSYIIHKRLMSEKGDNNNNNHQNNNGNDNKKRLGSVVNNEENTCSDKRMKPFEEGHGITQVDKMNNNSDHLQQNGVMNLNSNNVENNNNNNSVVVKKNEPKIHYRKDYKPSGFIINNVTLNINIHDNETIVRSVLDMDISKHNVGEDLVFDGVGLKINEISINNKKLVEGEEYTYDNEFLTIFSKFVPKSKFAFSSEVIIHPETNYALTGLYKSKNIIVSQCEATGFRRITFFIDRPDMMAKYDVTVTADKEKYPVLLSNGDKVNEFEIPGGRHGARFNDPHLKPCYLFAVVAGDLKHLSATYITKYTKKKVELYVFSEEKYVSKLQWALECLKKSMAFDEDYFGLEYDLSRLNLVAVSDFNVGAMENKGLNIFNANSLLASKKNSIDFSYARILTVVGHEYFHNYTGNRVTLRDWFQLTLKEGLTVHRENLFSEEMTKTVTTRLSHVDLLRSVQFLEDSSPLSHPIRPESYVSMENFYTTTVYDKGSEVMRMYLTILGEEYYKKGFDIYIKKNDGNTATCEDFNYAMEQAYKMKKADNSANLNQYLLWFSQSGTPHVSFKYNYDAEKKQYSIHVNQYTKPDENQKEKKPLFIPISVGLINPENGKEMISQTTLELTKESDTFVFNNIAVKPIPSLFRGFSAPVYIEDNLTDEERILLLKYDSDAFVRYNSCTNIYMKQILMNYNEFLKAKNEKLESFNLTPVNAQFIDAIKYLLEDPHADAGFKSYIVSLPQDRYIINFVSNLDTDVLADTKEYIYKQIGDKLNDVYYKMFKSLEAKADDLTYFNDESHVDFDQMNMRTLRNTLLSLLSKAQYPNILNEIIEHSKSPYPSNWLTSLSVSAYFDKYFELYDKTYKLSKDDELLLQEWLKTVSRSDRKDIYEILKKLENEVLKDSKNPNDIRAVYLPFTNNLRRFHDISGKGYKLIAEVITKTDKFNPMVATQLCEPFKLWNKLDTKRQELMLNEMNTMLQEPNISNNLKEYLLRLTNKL
Cc1cc(NS(=O)(=O)c2ccc(NC(=O)C(C)N3C(=O)c4ccccc4C3=O)cc2)nc(C)n1 (centres undefined) showed an inhibition of 2.55%. With COC(=O)c1c(-c2ccc3ccccc3c2)csc1NC(=O)Cc1ccc(OC)c(OC)c1 the inhibition was -5.43%. Compound O=C(Nc1nccs1)c1ccc(NC(=O)C2CC=CCC2C(=O)O)cc1 (centres undefined) has an inhibition of 8.55%. For Cc1nc(SCC(=O)N2c3ccccc3Sc3ccccc32)n[nH]1, the inhibition was 4.61%. OCCNc1nc(OCC(F)(F)F)nc(N2CCN(C34CC5CC(CC(C5)C3)C4)CC2)n1 showed an inhibition of 9.11%. Compound COc1cnn(Cc2ccccc2)c(=O)c1SCc1ccccc1 has an inhibition of 2.35%. For COc1cc(/C=C/C(=O)O)cc(S(=O)(=O)Nc2ccccc2Cl)c1OC, the inhibition was 5.83%. Work on O=C(Nc1ccccc1Cl)c1ccc2c(c1)N(Cc1ccc(F)cc1)C(=O)CS2=O (centres undefined) yielded an inhibition of 3.24%. Cc1ccc([N+](=O)[O-])cc1NC(=O)Nc1ccc(S(N)(=O)=O)cc1 showed an inhibition of -7.81%. Cc1ccc(NC(=O)CN(C)CC(=O)Nc2ccccc2Oc2ccccc2)cc1 was tested, and the inhibition was -4.16%. Compound O=C(CN1C(=O)C2C3C=CC(C3)C2C1=O)Nc1ccc(C(=O)O)cc1 (centres undefined) has an inhibition of 14.6%. With Cc1ccc(-c2nc(CN3CCN(c4cnccn4)CC3)c(C)o2)o1 the inhibition was 5.52%. Compound Cc1ccc(C(=O)NCCN2CCNC2=O)cc1 has an inhibition of -8.25%. O=C(O)CCC(=O)NNC(=O)c1cccc(Cl)c1 showed an inhibition of 8.54%. N=c1c(C(=O)NCc2ccco2)cc2c(=O)n3ccccc3nc2n1Cc1ccccc1 was tested, and the inhibition was 11.6%. Compound c1ccc(-c2nc(NCc3ccco3)c3oc4ccccc4c3n2)cc1 has an inhibition of 11.9%. CCOc1ccc(N2C(=O)c3ccccc3C2=O)cc1 was tested, and the inhibition was -0.53%. Cc1nc(Cl)sc1C(=O)Nc1ccccc1 was tested, and the inhibition was 2.8%. For COC(=O)c1cc2oc(C)cc2n1CC(=O)N(C)c1ccccc1, the inhibition was 24.4% (active). CCN(C1CCCCC1)S(=O)(=O)c1ccc(S(=O)(=O)N2CCN(CCC#N)CC2)cc1 gave an inhibition of -1.62%. Cc1cccc(N2C(=O)CCC2=O)n1 gave an inhibition of -1.56%. c1ccc(OCc2nn3c(-c4ccco4)nnc3s2)cc1 was tested, and the inhibition was -2.34%. With Cc1ccc(C(C(=O)NC2CCCCC2)N(C(=O)c2csnn2)C2CC2)o1 (centres undefined) the inhibition was 9.01%. In the case of O=[N+]([O-])c1cc(S(=O)(=O)N2CCCC2)ccc1NCCCN1CCOCC1, the inhibition is reported as 4.04%.
